Assay results as given in ChEMBL document CHEMBL1961873, “Compounds: GSK PKIS; Assays: Nanosyn kinase panel” (2012).

What was measured:
[1] = target: Serine/threonine-protein kinase MARK2 (Homo sapiens) (UniProt Q7KZI7); conditions: at 1 µM
[2] = target: PAS domain-containing serine/threonine-protein kinase (Homo sapiens) (UniProt Q96RG2); conditions: at 0.1 µM
[3] = target: PAS domain-containing serine/threonine-protein kinase (Homo sapiens) (UniProt Q96RG2); conditions: at 1 µM
[4] = target: Phosphorylase b kinase gamma catalytic chain, skeletal muscle/heart isoform (Homo sapiens) (UniProt Q16816); conditions: at 0.1 µM
Chain of Phosphorylase b kinase gamma catalytic chain, skeletal muscle/heart isoform (Homo sapiens) (Q16816 whole entry, looked up, canonical isoform): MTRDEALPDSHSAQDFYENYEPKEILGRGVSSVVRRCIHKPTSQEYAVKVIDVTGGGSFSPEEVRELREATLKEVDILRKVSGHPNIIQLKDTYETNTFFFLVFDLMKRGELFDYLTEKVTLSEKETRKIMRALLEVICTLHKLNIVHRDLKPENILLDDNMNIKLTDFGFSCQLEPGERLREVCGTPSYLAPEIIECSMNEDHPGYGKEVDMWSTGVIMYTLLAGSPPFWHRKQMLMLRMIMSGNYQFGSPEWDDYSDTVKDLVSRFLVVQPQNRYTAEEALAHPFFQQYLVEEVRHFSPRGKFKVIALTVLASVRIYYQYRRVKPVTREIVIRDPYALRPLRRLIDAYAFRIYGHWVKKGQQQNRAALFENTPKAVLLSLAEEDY

[5] = target: Phosphorylase b kinase gamma catalytic chain, skeletal muscle/heart isoform (Homo sapiens) (UniProt Q16816); conditions: at 1 µM
[6] = target: T1, Phosphorylase b kinase gamma catalytic chain, liver/testis isoform (Homo sapiens) (UniProt P15735); conditions: at 0.1 µM
T1 sequence (whole entry): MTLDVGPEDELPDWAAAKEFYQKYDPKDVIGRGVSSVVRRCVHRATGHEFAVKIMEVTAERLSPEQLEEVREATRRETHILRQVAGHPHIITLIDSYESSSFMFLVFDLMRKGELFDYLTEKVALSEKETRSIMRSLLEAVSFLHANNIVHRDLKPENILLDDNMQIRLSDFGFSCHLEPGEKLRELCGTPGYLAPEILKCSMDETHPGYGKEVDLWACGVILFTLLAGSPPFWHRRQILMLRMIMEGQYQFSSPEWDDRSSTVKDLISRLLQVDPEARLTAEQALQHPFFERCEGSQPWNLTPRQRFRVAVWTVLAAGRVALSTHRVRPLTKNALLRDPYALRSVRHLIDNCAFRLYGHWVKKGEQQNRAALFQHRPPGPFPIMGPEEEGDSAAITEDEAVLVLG

[7] = target: T1, Phosphorylase b kinase gamma catalytic chain, liver/testis isoform (Homo sapiens); conditions: at 1 µM
[8] = target: Serine/threonine-protein kinase pim-1 (Homo sapiens) (UniProt P11309); conditions: at 0.1 µM
Chain of Serine/threonine-protein kinase pim-1 (Homo sapiens) (P11309 whole entry, looked up): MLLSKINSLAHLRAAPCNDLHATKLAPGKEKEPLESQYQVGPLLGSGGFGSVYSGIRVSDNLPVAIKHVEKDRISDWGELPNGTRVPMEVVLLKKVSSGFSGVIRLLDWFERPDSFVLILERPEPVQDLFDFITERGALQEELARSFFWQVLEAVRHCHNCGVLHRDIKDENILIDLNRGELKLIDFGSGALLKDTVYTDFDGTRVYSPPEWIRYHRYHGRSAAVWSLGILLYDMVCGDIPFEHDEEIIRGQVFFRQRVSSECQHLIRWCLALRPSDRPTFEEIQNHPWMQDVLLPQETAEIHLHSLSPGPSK

[9] = target: Serine/threonine-protein kinase pim-1 (Homo sapiens) (UniProt P11309); conditions: at 1 µM
[10] = target: Serine/threonine-protein kinase pim-2 (Homo sapiens) (UniProt Q9P1W9); conditions: at 0.1 µM
Chain of Serine/threonine-protein kinase pim-2 (Homo sapiens) (Q9P1W9 whole entry, looked up): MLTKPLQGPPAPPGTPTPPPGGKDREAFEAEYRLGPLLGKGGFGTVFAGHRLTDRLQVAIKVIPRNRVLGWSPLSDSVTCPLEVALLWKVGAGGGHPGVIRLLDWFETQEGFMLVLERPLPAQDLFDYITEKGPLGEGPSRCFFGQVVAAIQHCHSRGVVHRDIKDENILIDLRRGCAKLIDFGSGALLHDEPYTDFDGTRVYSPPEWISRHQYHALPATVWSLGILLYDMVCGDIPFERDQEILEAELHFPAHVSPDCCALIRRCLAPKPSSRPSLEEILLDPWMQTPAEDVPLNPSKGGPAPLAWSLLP

[11] = target: Serine/threonine-protein kinase pim-2 (Homo sapiens) (UniProt Q9P1W9); conditions: at 1 µM
[12] = target: Serine/threonine-protein kinase pim-3 (Homo sapiens) (UniProt Q86V86); conditions: at 0.1 µM
[13] = target: Serine/threonine-protein kinase pim-3 (Homo sapiens) (UniProt Q86V86); conditions: at 1 µM
[14] = target: T2, MAP kinase-activated protein kinase 5 (Homo sapiens) (UniProt Q8IW41); conditions: at 0.1 µM
T2 sequence (whole entry): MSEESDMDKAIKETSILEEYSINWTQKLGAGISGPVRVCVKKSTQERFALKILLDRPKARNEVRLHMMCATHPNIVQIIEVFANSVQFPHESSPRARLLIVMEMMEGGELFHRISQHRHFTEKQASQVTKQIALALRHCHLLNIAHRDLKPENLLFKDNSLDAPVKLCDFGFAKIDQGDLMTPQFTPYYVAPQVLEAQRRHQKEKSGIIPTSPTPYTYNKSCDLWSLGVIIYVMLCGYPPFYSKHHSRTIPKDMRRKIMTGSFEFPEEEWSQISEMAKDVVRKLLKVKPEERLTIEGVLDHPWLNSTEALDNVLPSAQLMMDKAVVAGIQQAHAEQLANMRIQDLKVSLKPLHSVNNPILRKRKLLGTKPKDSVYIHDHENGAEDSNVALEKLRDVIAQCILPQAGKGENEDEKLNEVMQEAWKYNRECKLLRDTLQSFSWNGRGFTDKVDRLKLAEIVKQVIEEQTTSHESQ

[15] = target: T2, MAP kinase-activated protein kinase 5 (Homo sapiens); conditions: at 1 µM
[16] = target: Serine/threonine-protein kinase SIK1 (Homo sapiens) (UniProt P57059); conditions: at 0.1 µM
Chain of Serine/threonine-protein kinase SIK1 (Homo sapiens) (P57059 whole entry): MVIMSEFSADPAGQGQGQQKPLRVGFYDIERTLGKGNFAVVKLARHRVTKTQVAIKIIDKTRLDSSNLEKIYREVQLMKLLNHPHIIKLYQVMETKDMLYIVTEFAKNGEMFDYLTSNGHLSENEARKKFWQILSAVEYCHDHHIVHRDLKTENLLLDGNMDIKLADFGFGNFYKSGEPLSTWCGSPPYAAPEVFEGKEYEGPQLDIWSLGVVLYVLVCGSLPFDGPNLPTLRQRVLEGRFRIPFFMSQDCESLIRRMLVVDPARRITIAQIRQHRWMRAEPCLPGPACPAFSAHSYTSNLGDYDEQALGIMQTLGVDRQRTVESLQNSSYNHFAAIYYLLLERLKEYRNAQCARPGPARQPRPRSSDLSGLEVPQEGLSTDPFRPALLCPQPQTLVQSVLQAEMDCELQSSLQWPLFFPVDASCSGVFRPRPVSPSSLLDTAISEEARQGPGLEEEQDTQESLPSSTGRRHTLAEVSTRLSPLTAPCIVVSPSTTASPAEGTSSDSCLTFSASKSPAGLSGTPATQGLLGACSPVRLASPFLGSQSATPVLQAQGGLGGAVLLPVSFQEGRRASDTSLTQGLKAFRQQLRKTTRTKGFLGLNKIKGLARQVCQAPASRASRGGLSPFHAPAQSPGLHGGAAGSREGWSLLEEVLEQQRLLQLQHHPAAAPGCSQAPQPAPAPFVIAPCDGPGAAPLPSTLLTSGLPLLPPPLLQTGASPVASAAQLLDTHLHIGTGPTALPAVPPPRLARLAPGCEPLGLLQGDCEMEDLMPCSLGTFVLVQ

[17] = target: Serine/threonine-protein kinase SIK1 (Homo sapiens) (UniProt P57059); conditions: at 1 µM
[18] = target: Serine/threonine-protein kinase SIK2 (Homo sapiens) (UniProt Q9H0K1); conditions: at 0.1 µM
Chain of Serine/threonine-protein kinase SIK2 (Homo sapiens) (Q9H0K1 whole entry, looked up): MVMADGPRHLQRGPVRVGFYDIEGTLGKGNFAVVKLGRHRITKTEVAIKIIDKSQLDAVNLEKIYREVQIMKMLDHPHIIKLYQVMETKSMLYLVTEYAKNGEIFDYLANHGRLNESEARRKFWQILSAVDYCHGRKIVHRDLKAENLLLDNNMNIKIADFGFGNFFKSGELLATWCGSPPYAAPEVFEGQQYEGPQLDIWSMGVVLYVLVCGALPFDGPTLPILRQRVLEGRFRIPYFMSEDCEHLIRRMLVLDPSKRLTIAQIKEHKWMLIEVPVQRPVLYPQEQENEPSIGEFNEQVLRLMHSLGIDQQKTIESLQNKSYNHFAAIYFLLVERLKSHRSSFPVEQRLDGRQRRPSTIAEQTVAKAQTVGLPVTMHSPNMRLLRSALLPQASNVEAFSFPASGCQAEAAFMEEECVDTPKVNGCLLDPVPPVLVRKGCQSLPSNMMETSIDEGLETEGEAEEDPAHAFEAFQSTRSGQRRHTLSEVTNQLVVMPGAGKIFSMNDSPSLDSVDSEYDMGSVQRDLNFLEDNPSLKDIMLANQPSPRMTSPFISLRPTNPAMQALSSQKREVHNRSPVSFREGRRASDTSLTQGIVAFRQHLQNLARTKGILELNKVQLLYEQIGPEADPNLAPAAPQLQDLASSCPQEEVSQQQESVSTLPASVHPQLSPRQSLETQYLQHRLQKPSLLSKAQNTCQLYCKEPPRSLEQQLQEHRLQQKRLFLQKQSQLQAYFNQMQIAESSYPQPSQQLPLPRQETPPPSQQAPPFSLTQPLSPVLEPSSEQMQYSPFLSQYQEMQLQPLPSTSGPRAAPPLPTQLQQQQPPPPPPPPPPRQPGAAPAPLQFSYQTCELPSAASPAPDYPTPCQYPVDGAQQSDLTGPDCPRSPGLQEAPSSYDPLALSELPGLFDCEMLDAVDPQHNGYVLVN

[19] = target: Serine/threonine-protein kinase SIK2 (Homo sapiens) (UniProt Q9H0K1); conditions: at 1 µM
[20] = target: T3, Serine/threonine-protein kinase TBK1 (Homo sapiens) (UniProt Q9UHD2); conditions: at 0.1 µM;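 further: values are the mean TBK1 inhibition, taken from the GSK PKIS screening data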
T3 sequence (whole entry): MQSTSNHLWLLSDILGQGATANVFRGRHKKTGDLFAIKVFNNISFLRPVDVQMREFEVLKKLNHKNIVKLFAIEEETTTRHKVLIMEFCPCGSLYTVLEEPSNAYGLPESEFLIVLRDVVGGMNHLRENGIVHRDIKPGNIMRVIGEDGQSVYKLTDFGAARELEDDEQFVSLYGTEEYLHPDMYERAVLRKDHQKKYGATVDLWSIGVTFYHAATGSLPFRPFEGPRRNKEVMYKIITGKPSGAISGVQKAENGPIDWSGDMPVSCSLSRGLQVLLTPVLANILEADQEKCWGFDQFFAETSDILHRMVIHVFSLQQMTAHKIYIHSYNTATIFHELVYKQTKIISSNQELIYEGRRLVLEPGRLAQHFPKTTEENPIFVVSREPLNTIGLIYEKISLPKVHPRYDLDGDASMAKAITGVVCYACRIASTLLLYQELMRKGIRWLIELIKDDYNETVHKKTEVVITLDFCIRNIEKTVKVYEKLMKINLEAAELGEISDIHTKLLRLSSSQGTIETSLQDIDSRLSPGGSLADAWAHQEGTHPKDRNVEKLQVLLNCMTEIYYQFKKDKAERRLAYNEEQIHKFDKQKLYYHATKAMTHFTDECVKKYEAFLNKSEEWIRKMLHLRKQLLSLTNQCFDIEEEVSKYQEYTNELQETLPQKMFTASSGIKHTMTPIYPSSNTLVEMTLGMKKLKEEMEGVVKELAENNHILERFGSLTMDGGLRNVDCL

Chain of Serine/threonine-protein kinase MARK2 (Homo sapiens) (Q7KZI7 whole entry, the tested form may be a part): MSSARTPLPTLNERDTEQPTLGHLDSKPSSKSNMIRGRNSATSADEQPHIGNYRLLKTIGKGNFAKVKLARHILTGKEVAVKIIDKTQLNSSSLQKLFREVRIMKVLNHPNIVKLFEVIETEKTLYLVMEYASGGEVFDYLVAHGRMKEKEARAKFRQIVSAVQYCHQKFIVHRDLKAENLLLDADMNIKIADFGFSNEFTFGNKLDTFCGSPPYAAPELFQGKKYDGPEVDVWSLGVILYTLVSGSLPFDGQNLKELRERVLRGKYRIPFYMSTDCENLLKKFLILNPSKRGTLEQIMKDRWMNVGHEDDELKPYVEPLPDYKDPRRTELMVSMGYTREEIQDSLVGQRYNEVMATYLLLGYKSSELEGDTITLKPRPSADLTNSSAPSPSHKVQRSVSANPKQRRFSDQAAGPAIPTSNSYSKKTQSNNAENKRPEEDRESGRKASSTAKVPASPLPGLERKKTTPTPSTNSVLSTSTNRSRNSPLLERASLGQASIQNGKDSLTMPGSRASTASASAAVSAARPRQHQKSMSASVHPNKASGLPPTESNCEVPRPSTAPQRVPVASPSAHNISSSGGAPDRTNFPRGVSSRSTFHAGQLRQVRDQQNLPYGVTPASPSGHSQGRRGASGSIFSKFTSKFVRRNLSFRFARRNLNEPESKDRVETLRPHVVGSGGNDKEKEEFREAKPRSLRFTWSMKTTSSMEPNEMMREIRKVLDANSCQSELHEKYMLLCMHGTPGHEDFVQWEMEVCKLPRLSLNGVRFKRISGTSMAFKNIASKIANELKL

SMILES | inhibition [1] [%] | inhibition [2] [%] | inhibition [3] [%] | inhibition [4] [%] | inhibition [5] [%] | inhibition [6] [%] | inhibition [7] [%] | inhibition [8] [%] | inhibition [9] [%] | inhibition [10] [%] | inhibition [11] [%] | inhibition [12] [%] | inhibition [13] [%] | inhibition [14] [%] | inhibition [15] [%] | inhibition [16] [%] | inhibition [17] [%] | inhibition [18] [%] | inhibition [19] [%] | inhibition [20] [%]
Nc1ccc(C#Cc2cncnc2Nc2ccc(OCc3cccc(F)c3)c(Cl)c2)cc1 | 0.46 | 1.09 | 1.56 | 4.22 | 2.49 | 3.68 | 4.32 | 0.21 | 1.21 | 0.43 | 0.51 | -0.08 | 1.14 | 1.7 | 0.75 | 5.15 | 2.18 | -0.99 | 5.08 | 2.5
[O-][S+]1CCN(Cc2ccc(-c3ccc4ncnc(Nc5ccc(OCc6ccccc6)c(Cl)c5)c4c3)o2)CC1 | 2.27 | 0.68 | -0.53 | 3.63 | 3.41 | 2.31 | -0.04 | 0.56 | 1.25 | 0.46 | 0.25 | 0.7 | 1.32 | 0.67 | 0.37 | 0.43 | 7.59 | 1.44 | 5.75 | 0.91
CCS(=O)(=O)c1ccc(OC)c(Nc2ncc(-c3cccc(OC)c3)o2)c1 | 1.4 | 0.21 | -1.97 | 1.03 | 18.3 | 2.69 | -0.05 | 1.53 | 2.93 | 0.07 | 0.96 | -0.8 | -0.55 | 0.94 | -0.22 | 6.26 | 28.6 | 8.33 | 31.2 | 0.69
O=S(=O)(CCOCc1ccc(-c2ccc3ncnc(Nc4ccc(OCc5cccc(F)c5)c(Cl)c4)c3c2)o1)c1ccccc1 | 3.35 | -0.23 | -0.13 | 1.12 | 5.02 | 1.75 | -0.77 | 1.1 | 2.1 | 0.88 | 2.24 | 0.82 | 2.26 | 0.61 | 0.15 | 3.79 | 5.54 | 0.88 | 1.15 | 0.12
Cc1ccc2c(-c3ccnc(Nc4cccc(C(F)(F)F)c4)n3)c(-c3ccccc3)nn2n1 | 4.11 | -0.16 | -0.17 | 2.62 | 7.08 | 4.1 | 4.82 | 1.05 | 1.72 | -0.26 | -0.7 | 0.5 | 1.85 | 1.8 | 1.94 | 6.3 | 15.8 | 1.03 | 9.81 | 3.23
Cc1ccc(Nc2ccnc(Nc3cccc(C(N)=O)c3)n2)cc1O | 3.99 | 0.66 | 0.18 | 1.96 | 10.4 | 4.75 | 6.26 | 0.14 | 1.49 | -4.07 | -3.06 | 0.18 | 1.91 | 1.13 | 1.29 | 29.8 | 80.2 | 13.1 | 53.5 | 2.74
Nc1nccc(C#Cc2cncnc2Nc2ccc(OCc3cccc(F)c3)c(Cl)c2)n1 | 8.86 | -0.05 | -3.04 | 6.86 | 27.5 | 4.05 | 2.05 | 1.29 | 1.16 | 0.62 | 1.29 | -0.87 | -1.09 | 0.74 | -0.01 | 5.03 | 6.42 | 5.11 | 8.28 | 4.36
NS(=O)(=O)c1ccc(Nc2cc(-c3cccc(O)c3)n[nH]2)cc1 | 6.24 | 0.14 | -1.99 | 3.73 | 12.8 | 6.63 | 6.34 | -0.06 | 1.3 | 0.62 | 1.32 | -2.75 | -0.87 | 1.59 | 1.7 | 6.53 | 13.8 | 6.19 | 16.4 | 4.83
Nc1nccc(-c2c(-c3ccc(F)cc3)nn3cc(C(F)(F)F)ccc23)n1 | -0.77 | 0.89 | 0.42 | 3.63 | 3.94 | 0.86 | 0.54 | 0.21 | -0.89 | -0.09 | 0.77 | 0.74 | 0.92 | 0.34 | 0.16 | -0.43 | 1.61 | -1.04 | -1.57 | -2.75
COc1cccc(-n2nc(C)c3c(N/N=C(\C)c4ccncc4)ncnc32)c1 | 0.88 | 1.38 | 0.57 | 0.48 | 2.64 | 0.83 | 0.29 | -0.49 | 0.18 | -0.5 | -0.42 | -0.59 | -1.03 | -0.18 | -0.64 | 1.56 | 3.69 | 0.4 | -0.38 | -0.16
Cc1cc(O)cc(C)c1/C=C/c1cncc(C(=O)N(C)C)c1 | 1.77 | 0.83 | -0.85 | 3.09 | 2.61 | 2.55 | 0.54 | 1.21 | 2.17 | 0.03 | 0.34 | -1.55 | -0.09 | 0.59 | -0.52 | 9.45 | 29.4 | 4.34 | 4.27 | 1.36
Cc1cc(Cl)cc2c1NC(=O)C2=NNc1ccc(S(N)(=O)=O)cc1 | -0.15 | 0.48 | 1.94 | 3.63 | 6.02 | 2.58 | 5.19 | 0.03 | 1.28 | -0.12 | 0.51 | 0.42 | 2.98 | 1.54 | 2.85 | 1.46 | 4.61 | 5.46 | -2.05 | 1.17
NS(=O)(=O)c1ccc(N/N=C2\C(=O)Nc3ccc(Cl)cc32)cc1 | 6.16 | 0.76 | 1.52 | 0.25 | 14.3 | 5.9 | 8.4 | 1.22 | 2.42 | -0.27 | 2.1 | 0.5 | 4.86 | 1.31 | 3.24 | 3.88 | 10.9 | 3.51 | 10.6 | 2.27
CN(C)C(=O)O[C@H]1CN[C@H](C#Cc2cc3ncnc(Nc4ccc(OCc5cccc(F)c5)c(Cl)c4)c3s2)C1 | 1.09 | 0.16 | -0.64 | 2.62 | 2.71 | 2.94 | -0.02 | -0.09 | 0.1 | 0.57 | 0.45 | -0.1 | -1.11 | 0.7 | -0.94 | 4.32 | 5.89 | 11.5 | 12.2 | -0.37
